Experimental data reported in PubChem BioAssay (NCATS).
Inconclusive results are not listed. Active and inactive are the calls of the source. The call rests on the fitted dose curve; in most records, active means well fitted inhibition curve with a large enough effect; inconclusive means small, poorly fitted or top-dose-only effect; inactive means no such curve, though single readings can be large or run the other way. Where a SMILES comes first, the peptide text is derived from it.

Each compound was assayed on Zika virus NS2B-NS3 protease (linked construct) (assay: Primary screen NINDS Rhodamine qHTS for Zika virus inhibitors (AID 1347160; further: nearly all actives have a fitted effect of over 55% in size)). Settings: purified NS2B-NS3 protease, Rhodamine110 substrate fluorescence; series mostly up to 57.1 µM; activity change, negative = inhibition: at the top concentration.
How it was run: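 Purified NS2B-NS3 protease with the NS2B hydrophilic domain joined by a flexible linker (25 nM) in 10 mM Tris-HCl pH 8.0, 0.01% Tween 20, preincubated 15 min at RT with compound; Rhodamine110 peptide substrate 1.5 µM; fluorescence change over 15 min; 4-parameter Hill fit.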
On the % scale 0 is the no-effect control and ±100 the full control effect.

Row | SMILES | activity change, negative = inhibition
1 | O=C(C1CC1)N1CC[C@@H](Cc2n[nH]c(=O)n2-c2ccc(-c3ccc4occc4c3)cc2)C1 | 10.2% [at 15.1 µM] (inactive)
2 | CC(=O)N1c2ccccc2C2(O)CC3C(=O)NC(CC(C)C)C(=O)N3C12 (stereo not drawn) | 36.1% [at 33.1 µM] (inactive)
3 | COC1=Cc2c(nc3n(c2=O)C(C)C(=O)NC3(O)C(C)C)OC=C1 (stereo not drawn) | 12.6% [at 33.1 µM] (inactive)
4 | COc1cc(N2CCC(N(C)C)CC2)ccc1Nc1ncc(Cl)c(Nc2ccccc2P(C)(C)=O)n1 | 18.9% (inactive)
5 | CC/C=C/CC1=C(CCCCCCCC(=O)O)CCC1=O | 8.32% (inactive)
6 | O=C(O)C[C@H](O)C[C@H](O)/C=C/c1c(C2CC2)nc2ccccc2c1-c1ccc(F)cc1 | 79.6% (inactive)
7 | C[C@@H](O)[C@H](N)C(=O)N1CCC[C@H]1C(=O)N1CCC[C@H]1C(=O)N[C@H](C(N)=O)[C@@H](C)O (H-TPPT-NH2) | 20.4% [at 10.7 µM] (inactive)
8 | C[C@@H]1O[C@@H](O[C@H]2[C@H](O[C@H]3CC[C@@]4(C)C(CC[C@]5(C)C4CC=C4C6CC(C)(C)CC[C@]6(C(=O)O[C@@H]6O[C@H](CO[C@@H]7O[C@H](CO)[C@@H](O[C@@H]8O[C@@H](C)[C@H](O)[C@@H](O)[C@H]8O)[C@H](O)[C@H]7O)[C@@H](O)[C@H](O)[C@H]6O)CC[C@]45C)[C@]3(C)CO)OC[C@H](O)[C@@H]2O)[C@H](O)[C@H](O)[C@H]1O (stereo partly drawn) | 37.8% [at 10.7 µM] (inactive)
